Results from PubChem BioAssay AID540308 (The Scripps Research Institute Molecular Screening Center, 2011).
Several values for one entry are separate records, joined by “and”; a condition that tells them apart may be missing. Equal values may be shown once. Hit rate of the full screen: of about 360,000 compounds, about 3,500 (0.97%) were called active.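 The calls were made as follows: active = activation above a per-plate cutoff, the mean activation of sample wells on that plate plus 3 SD (cut at about 8% in these data); inactive = the rest.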 For the sample, actives were picked, then their nearest neighbours and some compounds at random. Some structures have more than one record in an assay (separate samples or runs), and their calls can disagree.

Each compound was assayed against Melanocortin receptor 4 (Homo sapiens) (UniProt P32245) (assay: MC4R agonists recruiting beta-arrestin, primary screen, cell-based, luminescence, agonist arm of biased-ligand search (AID 540308)). Settings: U2OS MC4R beta-arrestin complementation, at 8.9 µM, stronger effect = higher value, percent of melanotan II response, DMSO zero.
Chain of Melanocortin receptor 4 (Homo sapiens) (P32245 whole entry, looked up): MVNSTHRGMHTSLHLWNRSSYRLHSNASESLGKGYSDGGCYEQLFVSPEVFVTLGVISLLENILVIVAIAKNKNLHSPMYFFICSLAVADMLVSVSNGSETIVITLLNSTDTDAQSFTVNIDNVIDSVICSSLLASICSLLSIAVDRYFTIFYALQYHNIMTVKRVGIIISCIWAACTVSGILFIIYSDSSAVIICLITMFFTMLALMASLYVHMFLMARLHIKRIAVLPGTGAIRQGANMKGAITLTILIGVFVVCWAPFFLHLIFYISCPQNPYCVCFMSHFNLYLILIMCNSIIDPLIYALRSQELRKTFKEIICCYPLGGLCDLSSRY
With `COc1ccc2oc(-c3cccc(NC(=O)CSc4ccc(Cl)cc4)c3)nc2c1` the activation was 5.84% (inactive).
In the case of `CN(C)CCCN(C(=O)c1ccc(S(=O)(=O)N2CCCCCC2)cc1)c1nc2ccc(Br)cc2s1`, the activation is reported as 9.74% (active).
For `Cc1ccccc1OCC(=O)Nc1nc(C)c(C(=O)N(C)C)s1`, the activation was -2.42% (inactive).
For `COc1cccc2sc(N(CCCN(C)C)C(=O)C(c3ccccc3)c3ccccc3)nc12`, the activation was 11.3% (active).
`CC(C)CN1CCC1(C)C(=O)Nc1ccc(OC(F)F)cc1` (configuration not stated) was tested, and the activation was 0.55% (inactive).
`COc1cccc(-c2cc3nc(NCCOc4ccccc4Cl)n(C)c(=O)c3s2)c1` was tested, and the activation was 2.56% (inactive).
For `O=C(Nc1cccc2cccnc12)c1ccc2sc([C@H]3C[C@H](O)[C@@H](CO)O3)nc2c1`, the activation was 0.55% (inactive).
`O=C(NCc1cccc(C(F)(F)F)c1)c1ccc2sc(COCCO)nc2c1` was tested, and the activation was -1.45% (inactive).
For `Cc1ccc(NS(=O)(=O)c2cc3c(cc2Br)NC(=O)CO3)cc1C`, the activation was 1.67% (inactive).
With `CCc1nc2ccc(C(=O)Nc3ccc(OC)c(OC)c3)cn2c1N(C)C(=O)c1cccc(OC)c1` the activation was -1.68% (inactive).
With `CCOC(=O)C1=C(CN2CCc3ccccc32)NC(=O)NC1c1ccc(Cl)cc1` (configuration not stated) the activation was 6.41% (inactive).
`Cc1cccc(C)c1Cn1c(C)c(C(=O)NCc2cccc(Cl)c2)sc1=O` was tested, and the activation was -0.04% (inactive).
In the case of `C/C(=N\OCC(=O)Nc1ccc(Br)cc1)c1cccs1`, the activation is reported as -4.16% (inactive).
In the case of `CCc1nc2c(OCC(N)=O)cccn2c1N(C)C(=O)c1ccc(OC)cc1`, the activation is reported as -1.44% (inactive).
With `CCCc1c(C)nc2c(Br)cccc2c1Cl` the activation was 0.46% (inactive).
`COc1cccc(Cn2cc(/C=N/NC(=O)c3cc(O)cc(O)c3)c3ccccc32)c1` was tested, and the activation was -2.32% (inactive).
In the case of `O=CNc1cc(-c2ccc(C(=O)N3CCOCC3)cc2)cn2c(-c3ccc(F)cc3)cnc12`, the activation is reported as 0.33% (inactive).
In the case of `CC(=O)NC(c1cccc(F)c1)c1nc(-c2cccc(F)c2)cs1` (configuration not stated), the activation is reported as 0.2% (inactive).
In the case of `COc1cc(C(O)c2nc(-c3cccc(C(=O)O)c3)cs2)ccc1F` (configuration not stated), the activation is reported as -1.9% (inactive).
With `CSc1ccccc1OCc1cc(C(=O)N2C[C@H]3CC[C@H]2C3)no1` the activation was -3.22% (inactive).
`CCN(C(=O)CSc1nnc(-c2ccncc2)o1)c1ccccc1` was tested, and the activation was 0.57% (inactive).
With `COc1ccc(-n2nnc3c(=O)n(CC(=O)N4CCC(Cc5ccccc5)CC4)cnc32)cc1` the activation was 3.13% (inactive).
For `CCN1CCC2(CC1)N=C(c1ccc(F)cc1)C(=S)N2C(=O)c1ccc(C)cc1`, the activation was 11.5% (active).
For `O=C(OC12CC3CC(CC(C3)C1)C2)c1ccc(NCc2cc(O)ccc2O)cc1`, the activation was 18.7% (active).
In the case of `O=C(Nc1nnc(COc2ccccc2)s1)Nc1ccccc1F`, the activation is reported as -0.21% (inactive).
For `CC(C)OC(=O)c1ccc(NCc2cc(O)ccc2O)cc1Cl`, the activation was -0.65% (inactive).
For `CCc1nc2c(OCCc3cccc(OC)c3)cccn2c1N(C)C(=O)c1ccc(C)cc1`, the activation was -0.79% (inactive).
For `O=C(Nc1ccc(Cl)c(C(F)(F)F)c1)C1Cc2c(-c3ccccc3Oc3ccccc3)ccnc2O1` (configuration not stated), the activation was -1.84% (inactive).
In the case of `CC1(C(=O)NS(=O)(=O)c2ccc3ccccc3c2)CCN1C(=O)C1(c2ccc(Cl)cc2)CCC1` (configuration not stated), the activation is reported as -0.24% (inactive).
`O=C(N/N=C\c1cccnc1)c1cc(-c2ccccc2)nc2c(Cl)cccc12` was tested, and the activation was -0.85% (inactive).
With `COc1cccc(NC(=S)NC(=O)c2c(Cl)c(C)nn2C)c1` the activation was 16.6% (active).
In the case of `CCN(c1ccccc1)S(=O)(=O)c1ccc(C(=O)Nc2ccccc2OC)cc1`, the activation is reported as 0.77% (inactive).
For `O=C(COc1ccc(S(=O)(=O)N2CCCC2)cc1[N+](=O)[O-])N1CCCCC1`, the activation was -1.25% (inactive).
`COc1ccc(O)c(/C=N/N=C/c2cccc([N+](=O)[O-])c2)c1` was tested, and the activation was -0.29% (inactive).
With `CCN(CC)CCN(C(=O)c1ccc2c(c1)CCCC2)c1nc2c(OC)cccc2s1` the activation was 5.13% (inactive).
In the case of `COC(=O)c1cc(C(=O)N(Cc2ccccc2)c2ccccn2)cc([N+](=O)[O-])c1`, the activation is reported as 2.05% (inactive).
With `Cc1c(-c2ccccc2)n[nH]c1C(=O)N=Nc1c(O)[nH]c2ccccc12` the activation was 17.7% (active).
With `CCc1nc2ccc(C(=O)N3CCC(O)(Cc4ccccc4)CC3)cn2c1N(C)C(=O)Cc1ccccc1` the activation was -0.81% (inactive).
In the case of `Cc1nc(-c2nnc(SCC(=O)Nc3cc(C(F)(F)F)cc(C(F)(F)F)c3)n2C)cs1`, the activation is reported as 10.2% (active).
`N#CC(=C1CCCC1)c1nc(-c2ccc(Cl)cc2)cs1` was tested, and the activation was -1.29% (inactive).
For `CC(C)Oc1ccc(CN2CCC2(C)C(=O)NCc2ccc(C(F)(F)F)cc2)cc1` (configuration not stated), the activation was 0.02% (inactive).
In the case of `COc1cc(NC(=O)c2cncc(-c3ccc(C#N)cc3)c2)cc(C(=O)Nc2cccc(C(F)(F)F)c2)c1`, the activation is reported as 2.04% (inactive) and 10.5% (active).
With `CC(=O)Nc1ccc(-c2csc(NC(=O)Nc3ccccc3)n2)cc1` the activation was 11% (active).
`O=C(NNc1cc(Cl)ccc1Cl)c1cccnc1Cl` was tested, and the activation was -2.02% (inactive).
`COc1ccc(CC(=O)Nc2sc(Cc3ccccc3)c(C)c2C(N)=O)cc1` was tested, and the activation was 9.06% (active).
`Cc1ccc(F)c(S(=O)(=O)NC(=O)C2(C)CCN2C(=O)CCc2cccs2)c1` (configuration not stated) was tested, and the activation was 0.83% (inactive).
In the case of `COc1ccc(CC(N)c2csc(NC(=O)NC(c3ccccc3)c3ccccc3)n2)cc1` (configuration not stated), the activation is reported as 13.1% (active).
For `COc1ccc(C)c(Cn2c(-c3nonc3N)nc3ccccc32)c1`, the activation was 12.1% (active).
For `COc1cccc(CN2CCC(C(=O)NC(c3ccc4c(c3)OCO4)c3ccccn3)CC2)c1` (configuration not stated), the activation was -1.26% (inactive).
`CC(=O)c1cccc(-c2cnc3c(NC=O)cc(-c4ccccc4Oc4ccccc4)cn23)c1` was tested, and the activation was 3.06% (inactive).
With `CN1CCN(C(=O)c2ccc(-c3cc4nc(NCc5cccnc5)n(C)c(=O)c4s3)cc2)CC1` the activation was -1.19% (inactive).
For `CCOc1cc(NC(=O)Nc2ccccc2)c(OCC)cc1NC(=O)CC`, the activation was 0.85% (inactive).
In the case of `Cc1ccc(C(=O)Cn2cc([N+](=O)[O-])nc2C)cc1`, the activation is reported as -1.74% (inactive).
With `C[C@H]([C@@H](O)[C@@H](O)[C@@H](C)C(C)(C)C)[C@H]1CC[C@H]2C3CC[C@H]4C[C@H](OS(=O)(=O)O)[C@@H](OS(=O)(=O)O)C[C@]4(C)[C@H]3CC[C@]12C` (some centres not stated) the activation was 0.15% (inactive).
`CC(C)Oc1cc(F)ccc1-c1cc(C(=O)Nc2cccc(Cl)c2)[nH]n1` was tested, and the activation was 0.52% (inactive).
In the case of `O=C(Nc1ccc(Cl)cn1)c1ccc2c(c1)OCCO2`, the activation is reported as 0.85% (inactive).
For `CC1(C(=O)NS(=O)(=O)c2cccc(F)c2)CCN1C(=O)Cc1ccc(Cl)cc1Cl` (configuration not stated), the activation was -2.74% (inactive).
`O=C(Nc1ccc(OCCO)cc1)c1csc([C@H]2C[C@H](O)[C@@H](CO)O2)n1` was tested, and the activation was 1.86% (inactive).
In the case of `CSc1nc2sc3c(c2c(=O)[nH]1)CCc1ccccc1-3`, the activation is reported as 12.4% (active).
In the case of `COc1ccc(/C=C/C(=O)c2c(O)cc(OC)cc2OC)cc1`, the activation is reported as -0.69% (inactive).
With `O=C(NCc1ccccc1)C1CCCN(S(=O)(=O)c2cccs2)C1` (configuration not stated) the activation was 1.44% (inactive).
`COc1ccc(-c2noc(COc3ccc(Cl)c(C)c3)n2)cc1` was tested, and the activation was 9.56% (active).
In the case of `CCc1ccc(Nc2ncc3c(n2)CC(c2ccco2)CC3=O)cc1` (configuration not stated), the activation is reported as 9.92% (active).
With `CCOC(=O)C1CCCN(C(=O)c2ccc(N(C)C)cc2)CC1` (configuration not stated) the activation was -0.51% (inactive).
For `CCCNC(=O)C1(C)CCCN(Cc2cccc(C(F)(F)F)c2)C1` (configuration not stated), the activation was 0.13% (inactive).
`O=C(O)COc1ccc(/C=N/O)cc1Br` was tested, and the activation was -1.99% (inactive).
In the case of `CCCOc1ccc(F)cc1-c1cc(C(=O)Nc2ccc(F)c(Cl)c2)[nH]n1`, the activation is reported as 2.17% (inactive).
In the case of `Cc1ccc(CCC(=O)Nc2ncc(Cc3cc(Cl)ccc3Cl)s2)o1`, the activation is reported as 10.3% (active).
In the case of `NCCCNC(=S)NCCCN(Cc1ccc(Cl)cc1)c1ccc(Br)cn1`, the activation is reported as 5.16% (inactive).
`CN(C)CCN(C(=O)C1=COCCO1)c1nc2ccc(Cl)cc2s1` was tested, and the activation was 1.13% (inactive).
In the case of `CCNC(=O)C1(C)CCCN(Cc2noc(-c3ccccc3OC)n2)C1` (configuration not stated), the activation is reported as 0.8% (inactive).
With `COc1ccccc1N1CCN(c2ncnc3sc(C)c(-c4ccccc4)c23)CC1` the activation was 2.5% (inactive).
`Cc1ccc(NC(=O)c2ccco2)cc1` was tested, and the activation was -2.18% (inactive).
In the case of `NC(c1csc(NC(=O)Nc2ccccc2Oc2ccccc2)n1)c1ccccc1Cl` (configuration not stated), the activation is reported as 5.13% (inactive).
In the case of `CN(C(=O)CCN1C(=O)/C(=C/c2ccccc2F)SC1=S)C1CCS(=O)(=O)C1` (configuration not stated), the activation is reported as -1.67% (inactive).
With `Cc1ccccc1CN1CCC(C(=O)Nc2ccc(Oc3cccnc3)cc2)CC1` the activation was -3.23% (inactive).
With `CC(=O)c1ccc(-c2cnc3c(NC=O)cc(-c4cccc(NS(C)(=O)=O)c4)cn23)cc1` the activation was -0.24% (inactive).
In the case of `CC1(C(=O)NCC2CCOCC2)Cc2c(-c3cccc(C(N)=O)c3)ccnc2O1` (configuration not stated), the activation is reported as 0.47% (inactive).
`COc1ccc(-c2cc(NC(C)=O)c3ncc(-c4cc(OC)c(OC)c(OC)c4)n3c2)cn1` was tested, and the activation was -0.61% (inactive).
In the case of `Cc1nc2nc(SCC(=O)Nc3cccc(F)c3)[nH]c2cc1Br`, the activation is reported as 4.22% (inactive).
`O=C(Nc1ccc(Cl)cc1)C1Cc2c(-c3ccc4c(c3)OCO4)ccnc2O1` (configuration not stated) was tested, and the activation was 1.36% (inactive).
For `CCOC(=O)C1CCCN(C(=O)c2cccc3ccccc23)CC1` (configuration not stated), the activation was -0.59% (inactive).
`OC(c1ccccc1)c1nc(-c2cnc3ccccc3c2)cs1` (configuration not stated) was tested, and the activation was -1.73% (inactive).
With `Cc1ccc(-c2csc(NC(=O)Cn3[nH]c(=O)c4ccccc4c3=O)n2)cc1` the activation was 16.1% (active).
For `O=C(CCCN1C(=O)/C(=C\c2ccco2)SC1=S)Nc1cccc2ccccc12`, the activation was 13.9% (active).
With `CCCNC(=O)C1(C)CCCN(Cc2c(C)nn(-c3ccccc3)c2C)C1` (configuration not stated) the activation was 0.24% (inactive).
`COc1ccc(Cn2cccc(NC(=O)Nc3ccc(C#N)cc3)c2=O)cc1` was tested, and the activation was 8.99% (active).
